# Screening data from PubChem.
# BioA inh-1 = blocks M. tuberculosis BioA enzyme activity. purified M. tuberculosis BioA enzyme, plate reader. inhibition, % at 9.99 µM. actives 0.096% (n = 360,000); in the data active = inhibition above about 40%
# Yp Topo-I inh = Y. pestis Topo-I inhibition via cleavage products. Y. pestis Topo-I cleavage product accumulation, plate reader. activity, % at 10 µM. actives 0.064% (n = 360,000). AID 504884; in the data active = activity above about 50%, passing the limit was not always enough
# TcdB GH inh = blocks C. difficile toxin B glycohydrolase activity | TcdB glycohydrolase enzymatic assay, plate reader | actives 0.24% (n = 350,000) | P18177 | inhibition, % at 9.99 µM; in the data active = inhibition above about 10%
# BioA inh-2 = Mtb BioA enzyme inhibition; max activity, %; purified BioA enzyme, plate reader, dose response; shares compounds with BioA inh-1; 310 tested, under 10 active;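 note: top concentration of the dilution series was 10 µM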
# Target sequence (P9WQ81 whole entry, looked up): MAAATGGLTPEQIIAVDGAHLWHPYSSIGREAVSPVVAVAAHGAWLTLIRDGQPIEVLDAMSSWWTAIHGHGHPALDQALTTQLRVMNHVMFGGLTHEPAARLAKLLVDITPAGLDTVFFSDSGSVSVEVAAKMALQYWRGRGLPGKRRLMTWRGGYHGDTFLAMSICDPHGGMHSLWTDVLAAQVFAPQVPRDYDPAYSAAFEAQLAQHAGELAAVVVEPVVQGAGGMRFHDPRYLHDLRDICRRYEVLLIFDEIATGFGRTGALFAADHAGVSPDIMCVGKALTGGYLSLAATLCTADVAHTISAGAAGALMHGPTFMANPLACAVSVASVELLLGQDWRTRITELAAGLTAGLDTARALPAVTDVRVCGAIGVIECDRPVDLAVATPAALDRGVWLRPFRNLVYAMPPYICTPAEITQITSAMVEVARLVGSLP
# HepG2 cytotox = HepG2 viability loss; shares compounds with BioA inh-1; HepG2 cytotoxicity, plate reader; max activity, %; 310 tested, under 10 active
# 3T3 cytotox 5 = cytotoxicity in NIH3T3 cells | shares compounds with BioA inh-1 | plate reader | activity change, negative = cytotoxicity, % at 26 µM | 310 tested, under 10 active | AID 651900
# Numbers without * were called inactive; i = inactive; ? = inconclusive; . = no result shown. Sampled rows, rich in hits. Any-hit rate of the full collection: about 0.32%. Unless noted, the rule behind the calls is not given here.
SMILES,BioA inh-1,Yp Topo-I inh,TcdB GH inh,BioA inh-2,HepG2 cytotox,3T3 cytotox 5
COc1cc(/C=C/C(=O)OCC(=O)Nc2ccc3c(c2)OCCO3)ccc1O,0,-12,.,.,.,.
COc1ccc(Nc2c(-c3ccc(OC)cc3)nc3cnccn23)cc1,46*,13,1,-7,-6,1
CCCCCCCCN1[C@@H](CC(=O)O)c2cc(C(F)(F)F)ccc2S1(=O)=O,1,15,0,.,.,.
COC(=O)c1cnn(-c2ccc(F)cc2F)c1/C=N/NC(=S)NC(C)(C)C,-1,16,1,.,.,.
O=C(C[C@H]1CC[C@@H]2[C@H](COC[C@@H](O)CN2Cc2nccs2)O1)NCc1ccc(-c2ccccc2)cc1,0,.,-2,.,.,.
COc1ccc(CNc2ncnc3cc(Cl)ccc23)cc1,.,5,-2,.,.,.
C[C@H](CO)N1C[C@H](C)[C@@H](CN(C)C(=O)Nc2cccc3ccccc23)Oc2ccc(NC(=O)CCN3CCOCC3)cc2CC1=O,.,.,2,.,.,.
Cc1nc2nc(SCC(=O)N3CCOCC3)nn2c(C)c1Cc1c(F)cccc1Cl,94*,22,.,-9,-7,-13
N#C[C@H]1[C@H](c2ccccc2)[C@H](CO)N1S(=O)(=O)c1cccc(F)c1,3,.,-1,.,.,.
O=C(N[C@H]1CC[C@H](CC(=O)N2CCOCC2)O[C@H]1CO)c1ccc2c(c1)OCO2,0,.,-1,.,.,.
Cc1ccccc1C(=O)NNC(=S)NC(=O)c1cccnc1,0,-2,10,.,.,.
Cc1ccc(-n2c(O)c(/C=C/C=Nc3ccccc3)c(=O)[nH]c2=O)cc1,.,-10,1,.,.,.
Cc1ccc(-c2nn(CCC(=O)Nc3cccnc3)c(=O)c3ccccc23)cc1,89*,0,1,-11,12,-6
O=C(O)CN1C(=O)/C(=C\c2cc(Br)ccc2OCc2ccc([N+](=O)[O-])cc2)SC1=S,62*,2,-6,5,?,?
